The record followed here is PubChem BioAssay (Tox21).

Values without a mark were called inactive. Inconclusive results are not listed. Active and inactive are the calls of the source. Unless noted, calls come from the whole dose curve; as a rule, active = well fitted curve in the direction sought with a large enough effect in the repeat runs; inconclusive = weak or mixed curves; inactive = no such curve, though single readings can be large; an effect the other way counts as inactive or inconclusive.

For test [1], the target named is Thyrotropin receptor (Homo sapiens) (UniProt P16473). Put plainly: qHTS assay to identify small molecule antagonists of the thyroid stimulating hormone receptor (TSHR) signaling pathway (AID 1259385; calls by dose curve; note: nearly all actives have a fitted effect of over 20% in size). The procedure, abridged: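 TSHR-HEK293 cells (800/well) plated 18 h, then compounds with Ro20-1724 and TSH at 1.5 ng/mL final, 30 min at room temperature. cAMP quantified by HTRF (cAMP-d2/anti-cAMP-cryptate, 1 h); 15 concentrations in triplicate.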

A short description of test [2]: qHTS assay to identify small molecule agonists of the estrogen receptor alpha (ER-alpha) signaling pathway in the presence of an antagonist - cell viability counter screen (AID 1259386).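 Note: series mostly up to about 92 µM; cells exposed to compounds for 22 h at 37 °C before the viability read; nearly all actives have a fitted effect of over 30% in size.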 The procedure, abridged: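 Cell viability in VM7Luc4E2 cells (endogenous full-length ER-alpha) measured by CellTiter-Fluor fluorescence in the same wells as the luciferase screen. Cells pre-cultured 5 days in charcoal-stripped serum, then treated 22 h with compounds at 15 concentrations plus 10.0nM ICI-182,780.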
A general note: Quantitative high-throughput screening tests each substance at several concentrations.

In test [3] the target is Progesterone receptor (Homo sapiens) (UniProt P06401). As to the kind of experiment: qHTS assay to identify small molecule agonists of the progesterone receptor (PR) signaling pathway (AID 1346784; calls by dose curve; note: nearly all actives have a fitted effect of over 30% in size). The method in brief:
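Agonist mode, quantitative HTS format in a HEK 293T line expressing a UAS-controlled beta-lactamase reporter; 16 hr compound exposure at 37C in 2% charcoal-stripped FBS, then LiveBLAzer B/G FRET fluorescence.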

Test [4] has the same target. As to the kind of experiment: qHTS assay to identify small molecule antagonists of the progesterone receptor (PR) signaling pathway (AID 1346795; active = well fitted inhibition curve with a large enough effect in the signal ratio in the repeat runs, not every such curve was filed as active; the % refers to the signal ratio). The method in brief: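 HEK293T PR-UAS-bla reporter cells in charcoal-stripped serum (2%) received compound after a 6 hr settling period, followed by R5020 agonist at 1 nM final; 16 hr incubation preceded the FRET substrate step and fluorescence measurement.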

Test [5] in a line: qHTS assay to identify small molecule antagonists of the progesterone receptor (PR) signaling pathway - cell viability counter screen (AID 1346798). Note: series mostly up to about 92 µM; nearly all actives have a fitted effect of over 50% in size. The method in brief: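 Same-well multiplex: after 16 hr at 37C with compound and R5020 stimulation, HEK293T cells carrying a UAS-bla reporter received LiveBLAzer substrate (2 hr RT), then CellTiter-Glo (30 min RT) for luminescent viability.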

Test [6] can be described thus: qHTS assay to identify small molecule agonists of the progesterone receptor (PR) signaling pathway - cell viability counter screen (AID 1346799; calls by dose curve; note: nearly all actives have a fitted effect of over 45% in size). The procedure, abridged: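 Counter screen for cytotoxicity: compound-treated PR-UAS-bla HEK293T cells (16 hr, 37C, 5% CO2) were assayed with CellTiter-Glo, luminescence measured after 30 min at room temperature.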
Test [7] is described as follows: qHTS assay to identify small molecule antagonists of the TGF-beta/Smad signaling pathway - cell viability counter screen (AID 1346824). Note: nearly all actives have a fitted effect of over 50% in size. The method in brief: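 SBE-bla HEK 293T cells, incubated overnight, then compound plus 0.25 ng/mL TGF-beta1 (stock added) for 5 hr at 37 C. Viability was read in the same wells by CellTiter-Glo luminescence after 30 min at room temperature.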

The nature of test [8]: qHTS assay to identify small molecule agonists of the TGF-beta/Smad signaling pathway - cell viability counter screen (AID 1346829). Note: top concentration of the series differs between compounds; nearly all actives have a fitted effect of over 45% in size. The procedure, abridged:
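Compound-treated SBE-bla HEK 293T cells (5 hr, 37 C) were assessed for viability with CellTiter-Glo in parallel with the reporter read.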

Test [9] can be described thus: qHTS assay to identify small molecule agonists of the TGF-beta/Smad signaling pathway (AID 1346859; active = well fitted activation curve with a large enough effect in the signal ratio in the repeat runs, not every such curve was filed as active; the % refers to the signal ratio; note: series mostly up to about 77 µM). The procedure, abridged:
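Smad-responsive beta-lactamase reporter cells (HEK 293T) received compounds from DMSO stocks after overnight attachment, were incubated 5 hr, then treated 2 hr with FRET substrate before dual-emission fluorescence measurement (405 nm excitation).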

For test [10], the target named is Thyrotropin-releasing hormone receptor (Homo sapiens) (UniProt P34981). Put plainly: qHTS assay to identify small molecule antagonists of the thyrotropin-releasing hormone receptor (TRHR) signaling pathway (AID 1346877; active = well fitted inhibition curve with a large enough effect in the repeat runs, not every such curve was filed as active; note: series mostly up to about 51 µM). The procedure, abridged:
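TRHR-expressing HEK293 cells loaded with calcium dye for 2 h at 37 C; compounds pre-incubated 5 min at room temperature before TRH challenge at 1 nM final. Intracellular calcium fluorescence read kinetically for 3 min; 15 concentrations in triplicate.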

The target is the same in test [11]. Put plainly: qHTS assay to identify small molecule agonists of the thyrotropin-releasing hormone receptor (TRHR) signaling pathway (AID 1346891; calls by dose curve; note: series mostly up to about 58 µM). The procedure, abridged: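 Agonist-mode calcium mobilisation screen: TRHR-transfected HEK293 cells cultured overnight (18 h), dye-loaded for 2 h at 37 °C, exposed to compounds, and monitored by fluorescence for 3 min.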

The nature of test [12]: Human pregnane X receptor (PXR) small molecule agonists, qHTS cell viability counter screen (AID 1346977). Note: nearly all actives have a fitted effect of over 50% in size. The procedure, abridged:
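Measures live-cell protease fluorescence (CellTiter-Fluor) in PXR-Luc HepG2 cells treated 24hr with compounds at 37C. Cells had 5hr to attach before pin transfer of DMSO solutions.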

Test [13] is described as follows: Caspase-3/7 induction in HepG2 cells by small molecules, qHTS assay (AID 1346978). Note: nearly all actives have a fitted effect of over 15% in size. The method in brief: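 Wild-type HepG2 cells, 2,000/well, settled 5 hr at 37 C and 5% CO2, then compound-treated for 17 hr; caspase-3/7 activity read by luminescent Caspase-Glo 3/7 after 30 min at room temperature.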
Test [14] is described as follows: Caspase-3/7 induction in CHO-K1 cells by small molecules, qHTS cell viability counter screen (AID 1346979). Note: nearly all actives have a fitted effect of over 35% in size. The method in brief:
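In the same wells as the caspase read, viability of compound-treated wild-type CHO-K1 cells was assessed using CellTiter-Fluor, added after 16hr at 37C and measured by fluorescence following 1hr further incubation.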

The nature of test [15]: Caspase-3/7 induction in CHO-K1 cells by small molecules, qHTS assay (AID 1346980). Note: nearly all actives have a fitted effect of over 15% in size. The method in brief: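 Wild-type CHO-K1 cells exposed to compounds for 17hr at 37 C, 5% CO2. Caspase-3/7 activity then measured by Caspase-Glo 3/7 luminescence after 30min at room temperature.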
Test [16] can be described thus: Caspase-3/7 induction in HepG2 cells by small molecules, qHTS cell viability counter screen (AID 1346981). Note: series mostly up to about 92 µM; nearly all actives have a fitted effect of over 30% in size. The procedure, abridged:
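Wild-type HepG2 cells, 2,000/well, settled 5 hr at 37 C, 5% CO2 before compound addition. Viability read by CellTiter-Fluor fluorescence, reagent added after 16 hr compound exposure, then 1 hr at 37C, in the same wells as the caspase read.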

For test [17], the target named is Nuclear receptor subfamily 1 group I member 2 (Homo sapiens) (UniProt O75469). As to the kind of experiment: Human pregnane X receptor (PXR) small molecule agonists, qHTS assay (AID 1346982). Note: nearly all actives have a fitted effect of over 35% in size. Note: potency is the fitted concentration of half-maximal effect. The method in brief:
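PXR-Luc HepG2 reporter cells (CYP3A4-driven luciferase) in 5% charcoal-stripped FBS medium, plated 5 h before compound addition, then treated 24 h at 37C. Luciferase read by ONE-Glo luminescence after 30 min at room temperature.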

Progesterone receptor (Homo sapiens), sequence (P06401 whole entry, looked up): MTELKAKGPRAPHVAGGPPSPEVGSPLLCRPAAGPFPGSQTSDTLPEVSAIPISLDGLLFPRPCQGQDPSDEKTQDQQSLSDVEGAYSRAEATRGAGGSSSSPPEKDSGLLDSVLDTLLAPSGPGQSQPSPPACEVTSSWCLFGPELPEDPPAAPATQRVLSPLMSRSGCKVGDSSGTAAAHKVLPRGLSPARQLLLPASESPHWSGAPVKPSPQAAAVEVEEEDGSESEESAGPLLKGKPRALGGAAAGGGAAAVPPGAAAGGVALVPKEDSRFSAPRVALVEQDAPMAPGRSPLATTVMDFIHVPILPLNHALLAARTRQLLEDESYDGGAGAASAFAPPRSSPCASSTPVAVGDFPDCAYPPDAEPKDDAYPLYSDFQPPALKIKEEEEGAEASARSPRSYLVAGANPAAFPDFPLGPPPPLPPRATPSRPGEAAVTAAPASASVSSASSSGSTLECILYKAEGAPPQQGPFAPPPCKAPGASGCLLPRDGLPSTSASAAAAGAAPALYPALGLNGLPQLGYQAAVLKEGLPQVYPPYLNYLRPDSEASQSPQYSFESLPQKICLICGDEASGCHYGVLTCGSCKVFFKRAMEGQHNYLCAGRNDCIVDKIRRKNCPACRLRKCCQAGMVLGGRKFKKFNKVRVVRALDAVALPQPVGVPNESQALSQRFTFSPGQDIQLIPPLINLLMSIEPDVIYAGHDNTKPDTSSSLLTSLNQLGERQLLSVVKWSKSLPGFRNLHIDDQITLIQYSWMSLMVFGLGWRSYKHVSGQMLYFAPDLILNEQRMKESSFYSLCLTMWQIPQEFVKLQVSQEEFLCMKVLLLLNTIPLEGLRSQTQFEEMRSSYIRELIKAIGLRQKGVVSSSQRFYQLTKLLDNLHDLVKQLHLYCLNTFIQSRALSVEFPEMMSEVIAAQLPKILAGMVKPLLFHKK
Nuclear receptor subfamily 1 group I member 2 (Homo sapiens), sequence (O75469 whole entry, looked up): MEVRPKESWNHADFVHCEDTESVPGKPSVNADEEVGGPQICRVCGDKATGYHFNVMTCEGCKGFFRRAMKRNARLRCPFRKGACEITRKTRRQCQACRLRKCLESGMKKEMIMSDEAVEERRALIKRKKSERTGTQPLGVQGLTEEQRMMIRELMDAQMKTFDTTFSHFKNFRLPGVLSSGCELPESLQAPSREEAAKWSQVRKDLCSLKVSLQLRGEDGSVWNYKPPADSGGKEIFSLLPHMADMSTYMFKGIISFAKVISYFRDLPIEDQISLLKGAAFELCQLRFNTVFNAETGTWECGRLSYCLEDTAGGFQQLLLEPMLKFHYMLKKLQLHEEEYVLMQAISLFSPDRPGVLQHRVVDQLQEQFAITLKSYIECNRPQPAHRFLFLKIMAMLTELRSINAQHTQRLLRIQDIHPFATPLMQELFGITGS
Thyrotropin-releasing hormone receptor (Homo sapiens), sequence (P34981 whole entry, looked up): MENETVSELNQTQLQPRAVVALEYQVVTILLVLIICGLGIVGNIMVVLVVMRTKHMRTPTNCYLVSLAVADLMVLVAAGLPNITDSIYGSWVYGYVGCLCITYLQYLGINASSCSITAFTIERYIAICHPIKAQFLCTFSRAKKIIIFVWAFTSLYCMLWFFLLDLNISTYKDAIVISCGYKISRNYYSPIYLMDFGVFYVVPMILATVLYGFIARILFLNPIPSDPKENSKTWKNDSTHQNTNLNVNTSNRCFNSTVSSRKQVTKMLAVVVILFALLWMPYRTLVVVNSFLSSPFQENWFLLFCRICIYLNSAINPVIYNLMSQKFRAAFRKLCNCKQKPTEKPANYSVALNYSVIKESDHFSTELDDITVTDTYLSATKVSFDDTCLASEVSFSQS
Thyrotropin receptor (Homo sapiens), sequence (P16473 whole entry, looked up): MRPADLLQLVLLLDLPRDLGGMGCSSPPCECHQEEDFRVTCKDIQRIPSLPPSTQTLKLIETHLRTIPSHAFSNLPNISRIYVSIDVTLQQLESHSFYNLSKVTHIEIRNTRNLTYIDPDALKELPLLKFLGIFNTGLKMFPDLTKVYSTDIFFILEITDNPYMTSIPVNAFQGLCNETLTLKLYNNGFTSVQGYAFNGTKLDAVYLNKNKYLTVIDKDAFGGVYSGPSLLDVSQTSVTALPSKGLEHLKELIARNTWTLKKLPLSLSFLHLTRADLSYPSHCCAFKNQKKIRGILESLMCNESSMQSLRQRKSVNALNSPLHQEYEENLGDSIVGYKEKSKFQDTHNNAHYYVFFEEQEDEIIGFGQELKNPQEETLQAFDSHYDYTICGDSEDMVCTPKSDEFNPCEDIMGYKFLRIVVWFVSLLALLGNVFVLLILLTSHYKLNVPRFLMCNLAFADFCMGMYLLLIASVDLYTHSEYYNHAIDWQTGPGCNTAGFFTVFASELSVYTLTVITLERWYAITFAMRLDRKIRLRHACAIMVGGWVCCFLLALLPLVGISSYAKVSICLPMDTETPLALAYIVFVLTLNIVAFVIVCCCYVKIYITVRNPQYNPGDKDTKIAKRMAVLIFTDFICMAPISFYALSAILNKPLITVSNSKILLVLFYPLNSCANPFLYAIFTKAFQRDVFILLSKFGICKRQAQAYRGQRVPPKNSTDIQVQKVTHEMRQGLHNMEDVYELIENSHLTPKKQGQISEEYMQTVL

For `C=C(C#N)CCC#N`, the Potency entry in test [1], in [2], in [3], in test [4], in [5] and in test [6] was “inactive” in each case. The Potency result in test [7], in [8], in [10], in test [11], in test [12] and in test [13] was “inactive” each time. Further, the Potency entry in [14], in [15], in [16] and in [17] was “inactive” in each case. For the same compound, in test [9], the compound was classed as inactive.
For `Cc1cc(=O)[nH]o1`, the Potency entry in test [1], in test [2], in test [3], in test [4], in test [5] and in test [6] was “inactive” throughout. Also, the Potency result in [7], in test [8], in [11], in test [12], in [13] and in test [14] was “inactive” each time. Moreover, the Potency result in [15] and in test [16] was “inactive” throughout. In addition, in [9], the compound was called inactive.
For `Cn1cc[n+](C)c1` (tested in a mixture with another compound), the Potency entry in [1], in test [2], in [3], in [4], in test [5] and in test [6] was “inactive” each time. Further, the Potency result in test [7], in test [8], in test [10], in [11], in [12] and in [13] was “inactive” each time. For the same compound, the Potency entry in test [14], in test [15], in test [16] and in [17] was “inactive” each time. Further, the compound was classed as inactive in [9].
In the case of `C=CCCl`, the Potency result in test [1], in test [2], in test [3], in test [4], in [5] and in [6] was “inactive” each time. Moreover, the Potency result in test [7], in [8], in test [10], in [12], in [13] and in test [14] was “inactive” throughout. The Potency result in test [15], in test [16] and in test [17] was “inactive” throughout. The outcome in [9] was inactive.
As for `CNC(C)Cc1ccccc1OC` (stereo not given), the Potency result in [1], in [2], in [3], in test [4], in test [5] and in [6] was “inactive” each time. Further, the Potency result in test [7], in test [8], in [11], in test [12], in test [13] and in [14] was “inactive” throughout. Besides, the Potency result in test [15] and in [16] was “inactive” throughout. Further, the compound was classed as inactive in test [9].
Regarding `ClCc1cccc(Cl)c1`, the Potency result in test [1], in test [2], in [3], in test [4], in [5] and in test [6] was “inactive” throughout. Besides, the Potency entry in [7], in [8], in [10], in test [11], in [12] and in test [13] was “inactive” in each case. The Potency entry in test [14], in test [15], in test [16] and in test [17] was “inactive” throughout. Besides, in test [9], the call was inactive.
As for `O=Cc1ccc2c(c1)OCO2`, the Potency result in [1], in [2], in test [3], in [4], in test [5] and in test [6] was “inactive” throughout. Also, the Potency entry in test [7], in [8], in test [10], in test [11], in [12] and in test [13] was “inactive” throughout. The Potency result in [14], in [15] and in test [16] was “inactive” each time. For the same compound, the compound was called inactive in [9].
Regarding `O=C(O)c1ccccc1C(=O)Nc1cccc2ccccc12`, the Potency result in [1], in [2], in test [3], in [4], in test [5] and in test [6] was “inactive” throughout. Also, the Potency entry in test [7], in test [8], in [10], in test [11], in test [12] and in [13] was “inactive” throughout. For the same compound, the Potency result in test [14], in [15] and in test [16] was “inactive” each time. In addition, the call in test [9] was inactive.
`C=CC(=O)OCC(C)C`: the Potency entry in [1], in [2], in test [3], in test [4], in test [5] and in test [6] was “inactive” each time. The Potency entry in [7], in test [8], in test [10], in test [11], in test [12] and in test [13] was “inactive” each time. Further, the Potency entry in test [14] and in [15] was “inactive” throughout. Further, the call in test [9] was inactive. Moreover, in [17], the Potency was 48.2 µM (active).
